High-throughput results from PubChem BioAssay.
Glioma ERSR ind = ER stress response induction in glioma. AID 602332. 420,000 tested, 0.02% active. U87-MG GRP78 promoter luciferase reporter, 16 h. Potency, µM, most hits filed as activators; also: series mostly up to about 76 µM; nearly all actives have a fitted effect of over 35% in size
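Stably transfected U87-MG human glioma cells carrying a GRP78-based luminescent sensor were seeded at 1000 cells/well, pin-dosed with compounds and incubated 16 h. Luciferase reagent was then added, and end-point luminescence was read after 10 min at room temperature.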
pAkt inh = blocks phosphorylation of Akt. activity change, % for hits at 50 µM. 360,000 tested, 0.32% active. AID 651550. Neuro2A IGF-stimulated pAkt S473 HTRF, 20 min; active compounds read low; in the data active = activity change below about -80%; inconclusive = mostly about -51% to -80%
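Neuro2A cells in DMEM with 0.5% FBS, overnight at 37 deg C, given compound at single 50 µM final, then IGF (6 nM final) for 20 min at 37 deg C. Lysed; phospho-Akt Ser473 by HTRF after 24 h, 665/615 ratio.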
Mm-Cpn inhibitor = inhibitors of Methanococcus maripaludis chaperonin TRiC (MmCpn) | purified Mm-Cpn ATPase, ADP Transcreener TR-FRET | Potency, µM (highest dose often 76.9 µM), hits mostly inhibitors | 330,000 tested, 0.031% active; also: nearly all actives have a fitted effect of over 80% in size
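ATP (10 uM final) was added to archaeal chaperonin (25 nM final) after 10 min exposure to test compound at 37°C; after 30 min further incubation, ADP was detected by competitive TR-FRET.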
GLS inhibitor = inhibitors of human glutaminase (GLS) | 410,000 tested, 0.21% active | GLS enzymatic activity, qHTS titration | Potency, µM (highest dose often 45.5 µM), actives largely listed as inhibitors | O94925 | AID 624170
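Coupled fluorescence readout: glutamate oxidase/HRP/Amplex Red detect glutamate formed by hKGA from L-glutamine (1 mM solution added). Buffer 45 mM KH2PO4 pH 8.2, 0.02% Tween-20; reads at t0 and 30 min RT.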
CCT modulator = changes cytosolic chaperonin activity; purified chaperonin ATPase assay, HTRF ADP detection, 30 min; 360,000 tested, 0.3% active; AID 651819; activity change, % (test concentration not listed), hits read low; in the data active = activity change below about -30%
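TRiC (40 or 20 nM final, by batch activity) in 30 mM Tris pH 7.4, 100 mM KCl, 5 mM MgCl2, 1 mM DTT was treated with compound at 76 uM single dose, then 10 uM ATP, 30 min at 37 °C. ADP was read by HTRF Transcreener.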
IDH1 R132H inh = blocks human mutant IDH1 R132H enzyme. IDH1-R132H enzyme, NADPH consumption, diaphorase/resazurin fluorescence. Potency, µM (titrated, usually from 76.6 µM), most hits filed as inhibitors. 390,000 tested, 0.093% active. AID 602179; also: nearly all actives have a fitted effect of over 65% in size
Target sequence (O75874 whole entry R132H, stated change not applied): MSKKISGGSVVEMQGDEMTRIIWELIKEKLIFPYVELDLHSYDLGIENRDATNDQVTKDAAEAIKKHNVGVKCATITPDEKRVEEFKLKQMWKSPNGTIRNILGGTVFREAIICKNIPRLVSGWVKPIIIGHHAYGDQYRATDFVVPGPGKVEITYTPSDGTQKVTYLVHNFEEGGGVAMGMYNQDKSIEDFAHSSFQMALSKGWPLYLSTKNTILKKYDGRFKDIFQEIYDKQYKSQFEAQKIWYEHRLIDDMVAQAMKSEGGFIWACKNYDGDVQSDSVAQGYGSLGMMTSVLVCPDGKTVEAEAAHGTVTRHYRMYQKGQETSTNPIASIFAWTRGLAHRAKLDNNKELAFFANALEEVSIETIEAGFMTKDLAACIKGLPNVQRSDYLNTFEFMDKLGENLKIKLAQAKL
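IDH1-R132H (0.5 ug/mL dispensed) in pH 7.5 Tris buffer was preincubated 30 min with compound, then given a substrate mix of 0.016 mM NADPH and 2 mM alpha-KG for 80 min at room temperature; remaining NADPH was read by diaphorase/resazurin fluorescence.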
A number is an active result; – = inactive; ? = inconclusive; · = no result given; ! = not active in a repeat. Most compounds without a hit are left out; they make up all but 0.85% or so of the library. Unless noted, calls follow the shape of the dose curve; as a rule, active = well fitted curve in the direction sought with a large enough effect; inconclusive = small, poorly fitted or top-dose-only effect, or another doubt; inactive = no such curve, though single readings can be large; an effect the other way counts as inactive or inconclusive.

SMILES | Glioma ERSR ind | pAkt inh | Mm-Cpn inhibitor | GLS inhibitor | CCT modulator | IDH1 R132H inh
Cc1cccc(NC(=O)c2cc(=O)c3ccccc3o2)n1 | – | -116% | – | – | – | –
COc1ccc2[nH]c(=O)c(COC(=O)c3ccco3)cc2c1 | – | -114% | ? | – | – | –
Cc1ccc2nc(-c3ccsc3)c(NC3CCCC3)n2c1 | – | – | – | 1.6µM | – | –
CC(C)OC(=O)CSc1nnc(CNc2nc(-c3ccccc3)cs2)n1C | – | -103.2% | – | – | – | –
O=C([C@@H]1C[C@@H](Sc2nc3ccccc3[nH]2)CN1Cc1ccc(Cl)cc1)N1CCN(c2ccccc2F)CC1 | – | · | · | · | · | ·
Fc1ccc(N2CCN(Cc3ccc4c(c3)CN(Cc3cccn3-c3ncccn3)CCO4)CC2)cc1 | – | · | · | · | · | ·
CC(=O)Nc1ccc(C2=NNC(=Nc3cccc(S(=O)(=O)N(C)C)c3)SC2)cc1 | – | – | – | – | – | 41µM
CSC1=C(C#N)C(CC(C)C)C2=C(CCCC2=O)N1 (configuration not stated) | – | -117.6% | – | – | – | –
CN1CCN(C2Cc3ccccc3Sc3ccc(Cl)cc32)CC1 (configuration not stated) | – | – | – | – | – | –
COc1ccc2c(C(=S)N(C)CC(=O)O)cccc2c1C(F)(F)F | – | · | · | – | · | ·
N#Cc1ccc(CSc2nnc(NC(=O)c3ccc4ncsc4c3)s2)cc1 | – | – | – | 3.98µM | – | ?
CCOc1cc(/C=N/NC(=O)N/N=C/c2ccc(O)c(OCC)c2)ccc1O | – | – | · | 8.9µM | – | –
Cc1cc(C)n(-c2cccc(C(=O)NCC3Cc4cccc(-c5ccccn5)c4O3)c2)n1 (configuration not stated) | – | · | · | · | · | ·
O=C(CN1C(=O)NC2(CCCC2)C1=O)N1CCN(c2ccccc2O)CC1 | – | – | – | 3.2µM | – | –
Cn1c(SCC(=O)Nc2ccc3cn[nH]c3c2)nnc1-c1cccs1 | – | – | – | – | – | –
O=C(COC(=O)Cc1ccccc1F)Nc1ccc(Cl)cn1 | – | – | – | – | -33 | –
CN(C)CCN1C(=O)C(O)=C(C(=O)c2ccco2)C1c1ccccc1F (configuration not stated) | – | -121% | – | – | – | –
COc1ccc(CN2CCCC(n3cc(C(=O)N4CCCCC4)nn3)C2)c(OC)c1OC (configuration not stated) | – | · | · | · | · | ·
CC1CCCN(c2ccc(N)cc2C(N)=O)C1 (configuration not stated) | – | – | – | 7.08µM | – | –
Clc1ccc(Cn2ccc3ccccc32)cn1 | – | – | – | – | – | –
CSc1ccc(-c2sc(Nc3ccccc3)n[n+]2-c2ccc(F)cc2)cc1 | – | – | ? | – | – | –
O=C(Cc1n[nH]c(=O)c2ccccc12)Nc1ccc(-c2nnc3n2CCCCC3)cc1 | – | -110% | – | – | – | –
COc1cc(OC)c(OC)cc1CN1CCCC(n2cc(C(=O)N3CCCCC3)nn2)C1 (configuration not stated) | – | · | · | · | · | ·
COc1ccc(S[C@@H]2C[C@@H](C(=O)Nc3ccc4nccnc4c3)N(C3Cc4ccccc4C3)C2)cc1 | – | · | · | · | · | ·
O=C(O)C(=O)Nc1cccc(C2=NN=N[N]2)c1 | – | · | · | – | · | ·
SMILES | Glioma ERSR ind | pAkt inh | Mm-Cpn inhibitor | GLS inhibitor | CCT modulator | IDH1 R132H inh
Cc1cc(/C=C(/C#N)c2nc3ccccc3[nH]2)c(C)n1-c1cc(C(=O)O)cc(C(=O)O)c1 | – | – | – | 17.8µM | – | –
Cc1ccccc1NC(=O)Cc1nc(COC(=O)CSc2ccc(F)cc2)cs1 | – | – | · | – | -58.2 | –
CNC(=S)N1C2CCCC1CC(NC(=O)c1ccc(C)cc1)C2 (configuration not stated) | – | – | · | – | -48.2 | –
COc1ccc(CCNC(=O)C2CC(=O)N(c3ccc(C)cc3)C2)cc1OC (configuration not stated) | – | – | – | – | – | –
COC(=O)c1c(-c2ccccc2OC)sc2ccccc12 | – | – | 35.5µM | – | – | –
CCN(CC)S(=O)(=O)c1ccc(N2CCN(c3ccccc3O)CC2)nc1 | – | – | – | – | – | –
O=C(CCc1ccccc1)Nc1ccc(Cl)cn1 | – | – | – | – | -53 | –
Cc1ccc(-c2ccnc(-c3ccc(O)cc3)n2)cc1 | – | – | – | – | -38 | –
OC[C@H]1O[C@H](OC/C=C/c2ccccc2)[C@H](O)[C@@H](O)[C@@H]1O | – | · | · | – | · | ·
CC(C)CN(C[C@@H](OP(=O)(O)O)[C@H](Cc1ccccc1)NC(=O)O[C@@H]1CCOC1)S(=O)(=O)c1ccc(N)cc1 | – | · | · | 14.1µM | · | ·
O=C(NCCc1ccccn1)C1CC12CCN(C(=O)c1cccc(C(F)(F)F)c1)CC2 (configuration not stated) | – | · | · | · | · | ·
Cc1coc(C)c1C(=O)CC1(O)C(=O)N(Cc2ccccc2)c2ccccc21 (configuration not stated) | – | -95% | · | – | – | –
CC1(C)Oc2ccc3ccc(=O)oc3c2/C(=C/Nc2ccc(O)cc2)C1=O | – | – | – | – | – | –
CO[C@H]1[C@H](NC(=O)c2ccsc2)c2ccccc2C12CCN(Cc1ccc3c(c1)OCO3)CC2 | – | · | · | · | · | ·
Cc1oc(-c2ccccc2NC(=O)C2CCC2)nc1CNC(=O)c1ccc(C#CC(C)(C)O)cc1 | – | · | · | · | · | ·
O=C(NCCc1ccccc1)c1cc(S(=O)(=O)N2CCOCC2)ccc1F | – | – | – | – | – | –
Cc1cccc(CCNc2nc3ccccc3n3nnnc23)c1 | – | -87.4% | – | – | – | –
CC(CNC(=O)CCC(=O)N1CCOc2ccc(Cl)cc21)c1ccccc1 (configuration not stated) | – | – | – | – | -66.0 | –
Nc1c(C(=O)NC2CC2)sc2nc3c(c(-c4ccco4)c12)CC/C3=C/c1ccco1 | – | – | – | 1.8µM | – | –
CCOC(=O)C1=C(C)N=C2SC(C(=O)OC)=CC(=O)N2C1c1ccc(F)cc1 (configuration not stated) | – | -87.5% | – | – | – | –
CC(C)(CNC(=O)c1cnn(-c2nccc(-c3ccccc3F)n2)c1C1CC1)N1CCOCC1 | – | · | · | · | · | ·
Cn1c(N)c(C(=O)COC(=O)c2cc(-c3ccco3)nc3ccccc23)c(=O)n(Cc2ccccc2)c1=O | · | · | – | · | · | ·
CC(C)C(NC(=O)c1ccoc1)c1nnc2n1CCN(Cc1ccc3c(c1)Cc1ccccc1-3)CC2 (configuration not stated) | – | · | · | · | · | ·
O=c1c(=O)n(O)c2ccccc2n1O | – | – | – | 12.6µM | – | –
CCNC(=O)/C(C#N)=C/c1c(N2CCOCC2)nc2ccccn2c1=O | – | – | – | – | – | –
Cc1cc(Cl)ccc1OCC(=O)N1CCOc2ccc(CN3C[C@@H](C)O[C@@H](C)C3)cc2C1 | – | · | · | · | · | ·
COc1ccc(-c2[nH]nc3nc(N4CCN(C(=O)c5ccoc5)CC4)cc(C(F)(F)F)c23)cc1 | – | – | · | – | -39.9 | –
COC(=O)C1=C(C)C(c2ccc(OC)cc2OC)NC(=O)N1 (configuration not stated) | – | -117.4% | – | – | – | –
